MOR-DOR ag – agonists of OPRM1-OPRD1 heterodimerization, primary screen, cell-based, luminescence. Mu-type opioid receptor (Homo sapiens) + Delta-type opioid receptor (Homo sapiens), …. cells. activation, % at 9.3 µM. 340,000 compounds, 0.3% hits; in the data active means activation above about 18%;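 further: 0% = vehicle-treated cells and 100% = reference agonist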
HTR5A ag ctr – HTR5A agonists in luminescence cell assay, primary screen, counter-screen for OPRM1-OPRD1 heterodimer agonist project, full-deck HTS; 340,000 compounds, 0.61% hits; activation, % at 9.3 µM; cell-based; in the data active means activation mostly above about 9.5%, no sharp cut-off; inactive means mostly below about 7.6%;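 further: 0% = cells with vehicle only and 100% = reference agonist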
sPLA2-III inh – human group III sPLA2 inhibitors, primary screen, biochemical, QFRET, BODIPY PC-A2 liposome substrate; QFRET BODIPY PC-A2 liposome hydrolysis, fluorescence; inhibition, % at 12.2 µM; 370,000 compounds, 0.56% hits; AID 743126, 2013;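 active means inhibition above mean plus 3 SD of compounds lying within the high and low control bounds, cut at about 19% in these data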;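 further: 0% = median of test compound wells and 100% = no enzyme DMSO wells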
Target sequence (Q9NZ20 whole entry, looked up): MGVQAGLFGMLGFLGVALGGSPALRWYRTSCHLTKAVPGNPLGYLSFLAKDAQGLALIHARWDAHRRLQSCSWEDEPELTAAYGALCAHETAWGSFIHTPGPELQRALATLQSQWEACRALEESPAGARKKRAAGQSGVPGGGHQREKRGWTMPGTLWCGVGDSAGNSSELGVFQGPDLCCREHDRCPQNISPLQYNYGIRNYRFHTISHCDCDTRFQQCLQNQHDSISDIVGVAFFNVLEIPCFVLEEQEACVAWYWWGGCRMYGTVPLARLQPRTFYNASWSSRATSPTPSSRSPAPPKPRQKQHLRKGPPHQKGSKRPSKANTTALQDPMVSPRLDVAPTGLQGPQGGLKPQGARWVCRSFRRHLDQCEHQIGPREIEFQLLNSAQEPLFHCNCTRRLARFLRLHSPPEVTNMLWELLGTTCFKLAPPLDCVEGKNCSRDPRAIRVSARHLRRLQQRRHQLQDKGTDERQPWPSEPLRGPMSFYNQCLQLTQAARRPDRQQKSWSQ
HTR5A inv ctr – HTR5A inverse agonists in luminescence cell assay, primary screen, counter-screen for OPRM1-OPRD1 heterodimer inverse agonist project, full-deck HTS. 340,000 compounds, 0.083% hits. HTR5A cell line, inverse agonism. 5-hydroxytryptamine receptor 5A (Homo sapiens), P47898. inhibition, % at 9.3 µM; in the data active means inhibition mostly above about 23%, no sharp cut-off; inactive means mostly below about 18%;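 further: 0% = cells with DMSO and 100% = no-cell wells with DMSO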
OPRM1-OPRD1 inv – inverse agonists of MOR-DOR heterodimerization, primary screen, cell-based, luminescence | Mu-type opioid receptor (Homo sapiens) + Delta-type opioid receptor (Homo sapiens), … | cell-based MOR-DOR heterodimer luminescence, inverse agonism | inhibition, % at 9.3 µM | 340,000 compounds, 0.21% hits | AID 504357, 2011; in the data active means inhibition above about 22%, passing the limit was not always enough;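 further: 0% = cells with DMSO and 100% = wells without cells with DMSO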
HTR2A ag – mouse Htr2a agonists via beta-arrestin recruitment, primary screen, cell-based, luminescence | 5-hydroxytryptamine receptor 2A (Mus musculus), P35363 | activation, % at 7.6 µM | 360,000 compounds, 0.66% hits | CHO-K1 mHTR2A beta-arrestin complementation; percent of 30 µM serotonin response;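 active means activation above a run cutoff, the mean activation of all tested compounds plus 3 SD, cut at about 14% in these data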;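 further: 0% = plate median of compound wells and 100% = 30 µM serotonin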
OPRM1 ag – OPRM1 agonists via beta-arrestin recruitment, confirmation, counter-screen for mouse HTR2A agonist project, cell-based, luminescence, single concentration; shares compounds with HTR2A ag; U2OS OPRM1 beta-arrestin PathHunter; DMSO 0%, DAMGO 9.3 µM 100%; activation, % at 9.3 µM; 2,300 compounds, 5.3% hits; AID 624380, 2012;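 active means mean activation above the mean of DMSO-only wells plus 3 SD, cut at about 0.5% in these data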
HTR2A ag conf – mouse HTR2A agonists, beta-arrestin recruitment, confirmation, cell-based, luminescence, CHO-K1 PathHunter, triplicate | shares compounds with HTR2A ag | DMSO 0%, 30 µM serotonin 100% | activation, % at 7.6 µM | 2,300 compounds, 19% hits;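 active means mean activation across triplicates above the hit threshold derived in the original primary screen, cut at about 15% in these data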
* = called active by the depositor. A selection: hits, their analogues and other compounds. The true share with any hit is near 2.2%.

Cc1cccc(N2CCN(CC(O)COc3ccc4ccccc4c3)CC2)c1 (stereo not given) was read as MOR-DOR ag 7, HTR5A ag ctr 2, sPLA2-III inh 5, HTR5A inv ctr -8, OPRM1-OPRD1 inv -35, HTR2A ag 15*, OPRM1 ag 0 and HTR2A ag conf 53*.
`CC(=O)Nc1ccc(C(=O)OCC(=O)c2ccc(C)c([N+](=O)[O-])c2)cc1` gave MOR-DOR ag -5, HTR5A ag ctr 1, sPLA2-III inh -34, HTR5A inv ctr -2, OPRM1-OPRD1 inv 19 and HTR2A ag 0.
Screening COc1ccc(CCNC(=O)c2ccccc2NC(=O)c2ccco2)cc1OC returned MOR-DOR ag 1, HTR5A ag ctr -5, sPLA2-III inh -2, HTR5A inv ctr -17, OPRM1-OPRD1 inv -7, HTR2A ag 24*, OPRM1 ag -1 and HTR2A ag conf -3.
COC(=O)C1CN(Cc2ccc(OC)cc2)CCS(=O)(=O)N1Cc1cn(Cc2ccc(C)cc2)nn1 (stereo not given) was read as sPLA2-III inh -7.
Cc1nnc(SCc2cc(=O)[nH]c(=S)[nH]2)s1 was read as MOR-DOR ag -2, HTR5A ag ctr 1, sPLA2-III inh 2, HTR5A inv ctr -4, OPRM1-OPRD1 inv 12, HTR2A ag 16*, OPRM1 ag 0 and HTR2A ag conf -4.
O=C(c1ccc(-c2ccc([N+](=O)[O-])cc2)o1)N1CCCC(C(F)(F)F)C1 (stereo not given) was read as MOR-DOR ag 0, HTR5A ag ctr 1, sPLA2-III inh -2, HTR5A inv ctr 2, OPRM1-OPRD1 inv -1 and HTR2A ag -8.
For CC(=O)Nc1ccc(S(=O)(=O)N2CCC(C(=O)NCCC(=O)Nc3nccs3)CC2)cc1 the results were MOR-DOR ag -3, HTR5A ag ctr 3, sPLA2-III inh 3, HTR5A inv ctr -23, OPRM1-OPRD1 inv 15 and HTR2A ag 11.
Screening Cc1ccc(S(=O)(=O)CC(=O)N2CCCC2)cc1 returned MOR-DOR ag -2, HTR5A ag ctr -1, sPLA2-III inh 1, HTR5A inv ctr -3, OPRM1-OPRD1 inv 9 and HTR2A ag -4.
Screening CCn1c(SCC(=O)NNC(=S)Nc2ccccc2)nnc1-c1ccc(Cl)cc1 returned MOR-DOR ag -3, HTR5A ag ctr -3, sPLA2-III inh 17, HTR5A inv ctr 18, OPRM1-OPRD1 inv 14 and HTR2A ag -2.
O=C(NC1CCCCN(Cc2ccc(OC(F)(F)F)cc2)C1=O)c1ccc(F)c(F)c1 (stereo not given) was read as sPLA2-III inh 1.
Screening COc1cc(Cn2cc([C@]34C[C@H]5C(=O)N(C)CC(=O)N5[C@H]3N(S(=O)(=O)c3ccccc3)c3ccccc34)c3ccccc32)cc(OC)c1 returned sPLA2-III inh -2.
For Cc1ccccc1NS(=O)(=O)c1ccc(C(=O)N2CCN(S(=O)(=O)c3ccccc3)CC2)cc1 the results were MOR-DOR ag 1, HTR5A ag ctr 1, sPLA2-III inh 4, HTR5A inv ctr -4, OPRM1-OPRD1 inv -4, HTR2A ag 15*, OPRM1 ag 0 and HTR2A ag conf 0.
`O=C1CN(C(=O)C2CCCCC2)C=CN1CCc1ccccc1Br` gave sPLA2-III inh -58.
For CC[C@H]1C=C[C@@H](C(=O)NS(=O)(=O)c2ccc(C)cc2)N(C(C)=O)C1 the results were sPLA2-III inh -3.
For CCCOC(=O)C(C)Sc1n[nH]c(=O)[nH]c1=O (stereo not given) the results were MOR-DOR ag 0, HTR5A ag ctr -1, sPLA2-III inh 2, HTR5A inv ctr 2, OPRM1-OPRD1 inv 0, HTR2A ag 14*, OPRM1 ag -1 and HTR2A ag conf -2.
`CN(C(=O)c1ccccc1Cl)c1ccccc1C(=O)NCc1ccccc1` gave MOR-DOR ag 0, HTR5A ag ctr 2, sPLA2-III inh 1, HTR5A inv ctr -14, OPRM1-OPRD1 inv -2, HTR2A ag 35*, OPRM1 ag -1 and HTR2A ag conf -3.
Screening Cc1c(NC(=S)/C=C2\N(C)c3ccccc3C2(C)C)c(=O)n(-c2ccccc2)n1C returned MOR-DOR ag -2, HTR5A ag ctr 2, sPLA2-III inh 6, HTR5A inv ctr -26, OPRM1-OPRD1 inv 12 and HTR2A ag 7.
For CCc1nnc(SCC(=O)NC2CCCCC2)nc1CC the results were MOR-DOR ag 0, HTR5A ag ctr -1, sPLA2-III inh 1, HTR5A inv ctr -8, OPRM1-OPRD1 inv 1 and HTR2A ag 4.
C1=CC2CC1CC2CN1CCN(c2ccccc2)CC1 (stereo not given) was read as MOR-DOR ag -1, HTR5A ag ctr 0, HTR5A inv ctr 7, OPRM1-OPRD1 inv 6, HTR2A ag 15*, OPRM1 ag 0 and HTR2A ag conf 57*.
For Cc1ccc(Nc2nc(N)nc(CN3CCN(c4ccccc4)CC3)n2)cc1Cl the results were MOR-DOR ag 4, HTR5A ag ctr -1, sPLA2-III inh -17, HTR5A inv ctr 1, OPRM1-OPRD1 inv -21, HTR2A ag 15*, OPRM1 ag 0 and HTR2A ag conf 70*.
c1ccc(Cn2ccc3ccc(-c4ccc5ccn(Cc6cccc(-c7ccsc7)c6)c5c4)cc32)cc1 was read as sPLA2-III inh -4.
For CC(C)(C)n1nnnc1C(c1cc2ccccc2o1)N(CCC#N)Cc1ccccc1 (stereo not given) the results were sPLA2-III inh -6, HTR2A ag 42*, OPRM1 ag -1 and HTR2A ag conf -6.
For CC1CCN(Cc2nnnn2CCCC(=O)NCCc2cnn(C)c2)CC1 the results were MOR-DOR ag -4, HTR5A ag ctr 0, sPLA2-III inh 4, HTR5A inv ctr 1, OPRM1-OPRD1 inv 21, HTR2A ag 16*, OPRM1 ag -1 and HTR2A ag conf -5.
Screening CC(C)(C)c1cccc(N/C(=C\C(=O)c2ccccc2)c2ccccc2)c1 returned sPLA2-III inh 0.
For O=c1c2ccccc2[nH]n1[C@@H](Cc1ccccc1)Cn1cc(-c2ccc(-c3ccccc3)cc2)nn1 the results were sPLA2-III inh -12.
